According to ChEMBL document CHEMBL3988442, “University of Dundee, Small-Polar-MMV Screening Library” (2021):
Out of some 48,000 compounds screened, about 13,000 (27%) showed an effect of 50% or more. The list shows a part of the results.

system: Wolbachia pipientis; experiment: Anti-Wolbachia Cell-Based Screen; type: functional; set-up: scale not given: in the data most compounds retested in dose-response had high values; conditions: 5 µM

Row | Structure (SMILES) | Percent Effect
1 | Cc1[nH]ncc1C(C)NCc1cccnc1 (centres undefined) | -9.734%
2 | CC(C)NS(=O)(=O)c1cc(C(=O)O)cc(-c2ccc3c(c2)OCCO3)c1 | -21.29%
3 | CC(C)c1nn(C)c(N(C)C)c1CNC1CCN(CC2CC2)CC1 | -26.39%
4 | CCc1nc(CN2CCCN(C(=O)C3CCC3)CC2)cs1 | 7.838%
5 | CC(c1nc(C2CC2)no1)N(C)Cc1ccc(C#N)cc1 (centres undefined) | 15.66%
6 | Cc1cnc(C(=O)NCc2ccc3c(c2)CCCN3C)cn1 | 101.2%
7 | O=C1C(Nc2ccc3nccnc3n2)CCN1c1ccccc1F (centres undefined) | -13.15%
8 | Cc1ncsc1C(=O)N1CCC(O)(Cn2c(C)cc3ccncc32)CC1 | 102%
9 | CC1(C)CC1C(=O)NS(=O)(=O)Cc1cc(-c2ccccc2)no1 (centres undefined) | -6.027%
10 | Cc1ccc(CN2C[C@H]3C[C@H](C(=O)NCc4cccnc4)[C@@H](C2)O3)cc1 | 0.7721%
11 | CCNC(c1ccc(OC)cc1)c1cccnc1 (centres undefined) | -6.571%
12 | Cn1cnnc1C1CCCN(C(=O)NCCNc2ccccn2)C1 (centres undefined) | 14.43%
13 | Cc1nc(C)n(CC(C)C(=O)N2CCC(NS(C)(=O)=O)CC2)n1 (centres undefined) | -0.2261%
14 | CC(C)NC(=O)CNC(=O)c1csc(Cc2ccccc2F)n1 | 109.5%
15 | Cc1ccc(-c2cn3c(n2)CO[C@@H](CNCc2cccnc2)C3)cc1 | 0.839%
16 | CC(C)NC(=O)N1CCCC2(CC(C(=O)Nc3ccccc3)=NO2)C1 (centres undefined) | 111.3%
17 | CNc1ccnc(N2CCCC(C(=O)c3ccccn3)C2)n1 (centres undefined) | -24.75%
18 | CC(C)OCCCNC(=O)CS(=O)(=O)Cc1ccc(C(C)C)cc1 | 60.49%
19 | CNC(=O)c1ccc(C2CN(C(=O)c3cncs3)CCO2)nc1 (centres undefined) | -5.383%
20 | COC(=O)C(C)(C)NC(=O)c1cc2sc(N(C)C)nc2s1 | -3.943%
21 | CN1CCCCC1Cc1nc(Cc2cccc(F)c2)no1 (centres undefined) | 9.056%
22 | Cc1[nH]/c(=N\C(=O)c2csc(NCC(C)C)n2)sc1C | 1.657%
23 | CCn1cc2c(n1)CN(Cc1ccoc1)CC2COCC1CC1.O=C(O)C(F)(F)F (centres undefined) | -14.5%
24 | CCO[C@@H]1CC[C@H]2[C@H]1OCCN2C(=O)C1CCOCC1 | 0.9043%
25 | Cc1oncc1C(=O)N1CC2CC1(C(=O)NCc1ccco1)C2 | -19.28%
26 | CCc1nc(CN2CCCN(C(=O)C(C)n3cncn3)CC2)cs1 (centres undefined) | -3.687%
27 | CC(=O)N1CCCC1c1cncc(Oc2ccc(F)cc2)n1 (centres undefined) | 97.95%
28 | CNC(=O)[C@@]12CCCN(c3ncccn3)[C@@H]1CN(c1ncc(F)cn1)C2 | 0.8573%
29 | CC(CNC(=O)N1CCC(CO)CC1)Cc1cccs1 (centres undefined) | -8.447%
